D1 ag = agonists of human D1 dopamine receptor; activation, % at 2 µM; HEK293 T-REx D1 cells, calcium flux, agonist mode; P21728; hit rate 1% among 360,000; in the data active = activation above about 30%
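Agonism was scored from calcium flux recorded over 180 s (1 read/s) after pintool compound addition, following a 10-cycle baseline. Cells were inducible force-coupled HEK293 TREx D1, plated overnight at 30 C and loaded with no-wash calcium dye.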
D1 antag = human D1 dopamine receptor antagonism; P21728; HEK293 TREx D1 cells, calcium flux, dopamine EC80; stronger effect = lower value; activity change, negative = inhibition, % at 10 µM; hit rate 3.2% among 360,000; AID 504652; in the data active = activity change below about -30%
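After overnight tetracycline induction at 30 C, force-coupled D1 HEK293 cells took up a no-wash calcium dye at room temperature. Compounds were added and monitored 180 s, and the response to EC80 dopamine was then recorded.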
D1 PAM = potentiators of human D1 dopamine receptor; P21728; HEK293 TREx D1 cells, calcium flux, dopamine EC20 potentiation; potentiation, % at 10 µM; hit rate 0.036% among 360,000; AID 504651; in the data active = potentiation above about 30%
TRHR enhancer-1 = allosteric enhancers of human TRH receptor; TRHR cells, fluo-8 calcium fluorescence, EC20 TRH enhancement; hit rate 0.66% among 360,000; AID 493056; P34981; enhancement, % at 2 µM; in the data active = enhancement above about 30%
Target sequence (P34981 whole entry, looked up): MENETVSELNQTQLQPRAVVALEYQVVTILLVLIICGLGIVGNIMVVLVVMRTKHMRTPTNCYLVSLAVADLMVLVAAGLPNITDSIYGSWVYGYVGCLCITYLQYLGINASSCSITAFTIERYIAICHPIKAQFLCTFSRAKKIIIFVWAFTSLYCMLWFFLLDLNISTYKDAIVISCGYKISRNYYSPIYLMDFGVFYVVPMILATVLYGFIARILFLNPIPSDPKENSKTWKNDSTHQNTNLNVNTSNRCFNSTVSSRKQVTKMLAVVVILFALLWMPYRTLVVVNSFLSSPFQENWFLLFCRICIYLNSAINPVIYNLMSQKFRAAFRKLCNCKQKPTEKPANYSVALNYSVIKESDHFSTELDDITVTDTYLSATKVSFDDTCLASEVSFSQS
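TRHR-expressing cells loaded with fluo-8 calcium dye were read kinetically (ex 480/em 530) during compound addition, then stimulated with an EC20 of TRH (10 nM final). Enhancement of the Gq-mediated intracellular calcium response was scored.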
TRHR agonist-1 = agonists of human TRH receptor | TRHR cells, calcium flux fluo-8, FDSS agonist mode | P34981 | hit rate 0.18% among 360,000 | activation, % at 2 µM | AID 493084; in the data active = activation above about 30%
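Fluo-8-loaded TRHR cells; 10 s baseline, compound added, kinetic Ca2+ fluorescence read 1/s, agonist mode.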
TRHR enhancer-2 = human TRH receptor allosteric enhancement confirmation; shares compounds with TRHR enhancer-1; TRH receptor cell assay, enhancer confirmation qHTS; activity change, negative = inhibition, % at 46.1 µM; 970 tested, under 10 active; AID 493076;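 note: compound effect scored on response to added TRH at EC20 of 10 nM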
TRHR agonist-2 = confirmation of human TRH receptor agonists | hit rate 8% among 970 | TRHR-expressing cells, agonist activation read-out | AID 493078 | Potency, µM (titrated, usually from 46.1 µM), hits mostly activators | shares compounds with TRHR enhancer-1; note: nearly all actives have a fitted effect of over 75% in size
Numbers stand for hits; i = inactive; ? = inconclusive; nt = not tested or not shown. Rows were chosen to be rich in hits. Some 4.7% of all compounds tested hit in one or more screens of this group. Unless noted, calls come from the whole dose curve; as a rule, active = well fitted curve in the direction sought with a large enough effect; inconclusive = small, poorly fitted or top-dose-only effect, or another doubt; inactive = no such curve, though single readings can be large; an effect the other way counts as inactive or inconclusive.

SMILES	D1 ag	D1 antag	D1 PAM	TRHR enhancer-1	TRHR agonist-1	TRHR enhancer-2	TRHR agonist-2
Cc1nc2c(-c3ccc(F)cc3)c(C)nn2c(C)c1CCC(=O)NCc1ccc(F)cc1	i	i	i	i	i	nt	nt
CC(=O)Oc1ccc2c(c1)O/C(=C\c1ccncc1)C2=O	65.2	i	i	i	i	i	?
Cc1cc(C)cc(NC(=O)C2CCCN(S(=O)(=O)c3cccc4nsnc34)C2)c1 (stereo not drawn)	i	i	i	i	i	nt	nt
Cc1ccc(Cl)cc1N1CCN(C(=O)c2cn(C)c3ccc(S(=O)(=O)N4CCCCC4)cc3c2=O)CC1	i	i	i	i	i	nt	nt
CCOC(=O)/C(C#N)=C/c1cccc(F)c1	i	i	i	i	43	i	i
CC(=O)Nc1ccc(Nc2c3c4c(cccc4n(C)c2=O)C(=O)c2ccccc2-3)cc1	i	i	i	i	i	nt	nt
Cn1c2c(c(=O)n(C)c1=O)C(c1cccc(O)c1)CC(=O)N2 (stereo not drawn)	i	i	i	i	i	nt	nt
COc1cc2c(cc1OC)[C@H](Cc1ccc(O)cc1)NCC2	i	i	i	i	i	nt	nt
COC(=O)c1c(C)oc2ccc(NS(=O)(=O)c3cccs3)cc12	i	i	i	53	i	i	i
CSc1nnc(N2C(=O)C(O)=C(C(=O)c3ccco3)C2c2ccccc2)s1 (stereo not drawn)	100	i	i	i	i	i	i
O=C(CNc1ccccc1Cl)N/N=C1\CCCc2ccccc21	i	i	i	i	i	nt	nt
CC1Cc2ccccc2N1C(=O)CSc1nnc2sc3ccccc3n12 (stereo not drawn)	i	i	i	63	i	i	i
COC(=O)c1cccc(Nc2c(-c3cc(Br)ccc3O)nc3nc[nH]n23)c1	i	i	i	i	i	nt	nt
CCOC(=O)c1c2ccccc2[n+]([O-])n1[C@@H](C)C(N)=O	i	i	i	i	i	nt	nt
COC(=O)c1ccc(/C=C/c2nc3ccccc3c(=O)[nH]2)cc1	i	i	i	i	38	i	i
COc1cc(C(=O)Nc2ccc(NC(=O)c3ccc(Br)cc3)cc2)cc(OC)c1OC	i	i	i	i	i	nt	nt
Cn1c(=O)c(N)c2c3c(c(Br)ccc31)C(=O)c1ccccc1-2	73	i	i	i	60	i	18µM
COc1ccccc1OCC(=O)OCC(=O)Nc1sccc1C(N)=O	i	i	i	i	34	i	?
CN(C)C(=O)/C(=C/c1cn(-c2ccccc2)nc1-c1cccc([N+](=O)[O-])c1)NC(=O)c1ccccc1	i	i	i	42.9	i	i	i
COc1ccc(N(CC(=O)NC(C)c2ccccc2)S(=O)(=O)c2c(C)nn(C)c2C)cc1 (stereo not drawn)	i	i	i	i	i	nt	nt
COc1cc(C(=O)NNC(=O)C2CC2)cc(OC)c1OC	i	i	i	i	i	nt	nt
Cc1ccc2c(c1)c1c3n2CCN(C(=O)CN2CCN(C)CC2)C3CCC1 (stereo not drawn)	i	i	i	i	i	nt	nt
CC(=O)Nc1ccc(S(=O)(=O)Nc2cccc(N(C)S(C)(=O)=O)c2)cc1	i	i	i	i	i	nt	nt
CCOc1nc(NCCC2=CCCCC2)nc(N2CCOCC2)n1	i	i	i	i	i	nt	nt
C=C(C)c1cccc(C(C)(C)NC(=O)Nc2cc(C)ccn2)c1	i	i	i	46	i	i	i
SMILES	D1 ag	D1 antag	D1 PAM	TRHR enhancer-1	TRHR agonist-1	TRHR enhancer-2	TRHR agonist-2
COc1ccc(S(=O)(=O)N2CCCCC2)cc1NC(=S)Nc1ccccc1	i	i	i	55.7	i	i	i
COC(=O)c1cc(NC(=O)c2ccc(F)cc2)cc(C(=O)OC)c1	i	i	i	i	i	nt	nt
CNC(=O)c1ccc(NC(=O)COc2ccc(-c3nn(C)c(=O)c4ccccc34)cc2)cc1	i	i	i	i	i	nt	nt
O=c1nc(-c2ccccc2)c2cc(SC(F)F)ccc2[nH]1	i	i	i	i	i	nt	nt
N#Cc1cc2ccccc2nc1N	i	i	i	i	i	nt	nt
NS(=O)(=O)c1ccc(C(=O)Nc2ccc(-c3nc4cccnc4s3)cc2)cc1	i	i	i	44.2	i	i	i
COc1ccc(-c2sc(NC(C)=O)nc2-c2ccccc2)cc1	i	i	i	i	i	nt	nt
CCOc1ccccc1N1CC(C(=O)Nc2cccc(S(=O)(=O)N3CCCCC3)c2)CC1=O (stereo not drawn)	i	i	i	73.7	i	i	i
O=C(OCC1CCCO1)c1ccc2c(c1)N(Cc1ccccc1)C(=O)c1ccccc1S2(=O)=O (stereo not drawn)	i	i	i	i	i	nt	nt
Cc1ccc(NC(=O)Cn2c(=O)n(CCc3ccccc3)c(=O)c3sc4ccccc4c32)cc1C	i	i	i	i	i	nt	nt
O=C(CNC(=O)c1ccc(Cl)cc1)OC(C(=O)Nc1cc(C(F)(F)F)ccc1Cl)c1ccccc1 (stereo not drawn)	i	i	i	i	i	nt	nt
Cc1ccc(S(=O)(=O)NCCCCCC(=O)NC(C)(C)CO)cc1	i	i	i	i	i	nt	nt
COc1ccc(CNC(=O)C2CCN(S(=O)(=O)c3ccc(C)cc3)CC2)cc1	i	i	i	i	i	nt	nt
O=C(CSc1ccc(Br)cc1)N1CCN(C(=O)c2ccco2)CC1	i	i	i	60	i	i	i
O=C(c1cc2ccccc2oc1=O)N1CCCCCCC1	i	i	i	56.4	i	i	i
CC(=O)c1ccc(Nc2c3c(c(C#N)c4nc5ccccc5n24)CCC3)cc1	i	i	i	i	i	nt	nt
CCCOc1ccc(C(=O)Nc2c(C(=O)c3ccc(C)cc3)oc3ccccc23)cc1	i	i	i	i	i	nt	nt
NS(=O)(=O)c1ccc(NC(=O)CSC2CCCCC2)cc1	i	i	i	45	i	i	i
COc1ccc(CN2C(=O)N(c3ccc(F)cc3)C(=O)C2CC(=O)Nc2ccccc2)cc1 (stereo not drawn)	i	i	i	i	i	nt	nt
CCO[C@H]1OC(C(=O)N2CCN(Cc3ccc4c(c3)OCO4)CC2)=C[C@@H](c2ccc(Br)cc2)[C@@H]1CCCO	i	i	i	49.3	i	i	i
Cc1ccc(Cn2ccnc2SCC(=O)Nc2ccc3c(c2)OCCO3)cc1	i	i	i	i	i	nt	nt
COc1ccccc1C(=O)Oc1ccc2c(c1)O/C(=C\c1ccncc1)C2=O	35.8	i	i	i	i	i	?
CC(C)=CCc1c(O)ccc(C(=O)Cc2ccccc2)c1O	i	i	i	67	i	i	?
O=C1/C(=C/c2ccc(O)cc2)SC(=S)N1CC1CCCO1 (stereo not drawn)	48.8	i	i	i	38.8	i	?
CCn1cc(C(=O)N2CCN(c3ccc([N+](=O)[O-])cc3)CC2)c(=O)c2ccc(C)nc21	i	i	i	46.4	i	i	i

Compound activity from PubChem.
